# PubChem BioAssay (EPA / NIEHS)
# Records with an inconclusive call do not appear. Active and inactive are the calls of the source. The calls were made as follows: active = hit-call score of the fitted dose curve at least 0.9, where 1 is the maximum; inconclusive = response in the unintended direction; inactive = score below 0.9.
# Molecular target: human Peroxisome Proliferator-activated Receptor alpha (PPARa), PPARA (gene 5465) (UniProt Q07869)
# Experiment: ATG_PPARa_TRANS: Attagene TRANS-FACTORIAL HepG2 Assay for human Peroxisome Proliferator-activated Receptor alpha (PPARa) (AID 2283001)
# Method: ATG_TRANS is a cell-based, multiplexed-readout assay that uses HepG2, a human liver cell line, with measurements taken at 24 hours after chemical dosing in a 24-well plate.ATG_PPARa_TRANS is one of 30 assay component(s) measured or calculated from the ATG_TRANS assay. It is designed to make measurements of mRNA induction, a form of inducible reporter, as detected with fluorescence intensity signals by Reverse transcription polymerase chain reaction (RT-PCR) and Capillary electrophoresis technology.Data from the assay component ATG_PPARa_TRANS was analyzed into 1 assay endpoint. This assay endpoint, ATG_PPARa_TRANS, was analyzed in the positive analysis fitting direction relative to DMSO as the negative control and baseline of activity. Using a type of inducible reporter, measures of mRNA for gain-of-signal activity can be used to understand the reporter gene at the transcription factor-level as they relate to the gene PPARA. Furthermore, this assay endpoint can be referred to as a primary readout, because this assay has produced multiple assay endpoints where this one serves a reporter gene function. To generalize the intended target to other relatable targets, this assay endpoint is annotated to the nuclear receptor intended target family, where the subfamily is non-steroidal.
# Human liver HepG2 cells are transiently transfected with multiple reporter transcription units (MRTUs) in 6-well plates using FuGene 6 reagent (Roche; 3 ml FuGene/1 mg DNA). The MRTU constructs are regulated by a cis-regulating element (promoter). […] A major difference between the CIS and TRANS system is that in CIS activities of endogenous TFs are measured, whereas the TRANS assay evaluates changes in activities of exogenous, chimeric NR-Gal4 proteins. […] At the end of 24 hour incubation, total RNA was isolated using TriZol reagent (Invitrogen). The isolated RNA is then reverse-transcribed using oligo(dT) primer and Mo-MLV reverse transcriptase (Invitrogen) with DNAse I (Ambion) treatment for 30 min. The one-tenth of the produced cDNA was amplified by PCR using Taq DNA polymerase (Invitrogen) and two reporter sequence-specific primers. The PCR products were fluorescently labeled by primer extension with 6-arboxyfluorescein (6-FAM) 5'-labeled reporter sequence-specific primer (2 min at 95 C, 20 s at 68 C and 10 min at 72 C) and these products were digested with 5U of HpaI (New England Biolabs) for 2h at 37 C. The fragments were purified using Qiaquick PCR columns (Qiagen), analyzed on an ABI 3130xL genetic analyzer (Applied Biosystems) with peak positions identified by using a set of X-rhodamine (ROX)-labeled MapMarker1000 molecular weight standards (BioVentures). The raw capillary electrophoresis data was processed using Attagraph software (Attagene).
# human Peroxisome Proliferator-activated Receptor alpha (PPARa), PPARA (gene 5465), sequence (Q07869 whole entry, looked up): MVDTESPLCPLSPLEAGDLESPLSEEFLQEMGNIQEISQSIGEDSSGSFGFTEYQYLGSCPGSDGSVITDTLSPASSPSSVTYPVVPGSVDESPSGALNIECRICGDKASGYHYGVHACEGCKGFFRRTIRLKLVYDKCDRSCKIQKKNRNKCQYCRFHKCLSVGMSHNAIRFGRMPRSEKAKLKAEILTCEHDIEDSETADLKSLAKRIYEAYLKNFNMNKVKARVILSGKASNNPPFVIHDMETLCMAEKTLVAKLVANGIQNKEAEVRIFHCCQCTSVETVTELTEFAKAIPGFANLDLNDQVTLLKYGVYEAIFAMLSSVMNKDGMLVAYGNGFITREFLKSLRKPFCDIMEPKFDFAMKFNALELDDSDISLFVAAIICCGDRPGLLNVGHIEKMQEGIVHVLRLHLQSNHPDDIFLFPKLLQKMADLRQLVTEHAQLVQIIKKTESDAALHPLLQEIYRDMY
row,SMILES,outcome
1,CNC(=O)Oc1cccc2c1OC(C)(C)O2,inactive
2,O=C(O)c1cc(Oc2ccc(C(F)(F)F)cc2Cl)ccc1[N+](=O)[O-],inactive
3,CNC(=O)ON=C(C)SC,inactive
4,CC(Oc1cccc(Cl)c1)C(=O)O (stereo not given),inactive
5,COP(=O)(OC)SCn1c(=O)oc2cc(Cl)cnc21,inactive
6,CN(C)NC(=O)CCC(=O)O,inactive
7,C#CCC1=C(C)C(OC(=O)C2C(C=C(C)C)C2(C)C)CC1=O (stereo not given),inactive
8,COc1ccc(C(=CC(=O)N2CCOCC2)c2ccc(Cl)cc2)cc1OC,inactive
9,CCCCSP(=O)(SCCCC)SCCCC,inactive
10,CCOC(=O)COc1cc(-c2nn(C)c(OC(F)F)c2Cl)c(F)cc1Cl,inactive
11,CC(C)N(C(=O)SCC(Cl)=C(Cl)Cl)C(C)C,inactive
12,CCCCOC(=O)[C@@H](C)Oc1ccc(Oc2ccc(C#N)cc2F)cc1,inactive
13,CCCCOC(=O)c1ccccc1C(=O)O,inactive
14,CC1=NNC(=O)N(/N=C/c2cccnc2)C1,inactive
15,Cc1ccn2nc(S(=O)(=O)Nc3c(F)cccc3F)nc2n1,inactive
16,O=c1ccc(=O)[nH][nH]1,inactive
17,CCOP(=S)(OCC)SCCSCC,inactive
18,CON=C(C(=O)OC)c1ccccc1CON=C(C)c1cccc(C(F)(F)F)c1,inactive
19,Cc1cc(C2CC2)nc(Nc2ccccc2)n1,inactive
20,CCOC(=O)CC(SP(=O)(OC)OC)C(=O)OCC (stereo not given),inactive

row,SMILES,outcome
1,CCCSP(=O)(OCC)Oc1ccc(Br)cc1Cl (stereo not given),inactive
2,CC(C1CC1)C(O)(Cn1cncn1)c1ccc(Cl)cc1 (stereo not given),inactive
3,CN(C)[C@@H]1C(=O)C(C(N)=O)=C(O)[C@@]2(O)C(=O)C3=C(O)c4c(O)cccc4[C@@](C)(O)[C@H]3[C@H](O)[C@@H]12,inactive
4,N#CSCSC#N,inactive
5,CC(=NC#N)N(C)Cc1ccc(Cl)nc1,inactive
6,COP(=O)(OC)C(O)C(Cl)(Cl)Cl (stereo not given),inactive
7,CN1COCN(Cc2cnc(Cl)s2)C1=N[N+](=O)[O-],inactive
8,CCNc1nc(Cl)nc(NC(C)(C)C#N)n1,inactive
9,CN(C)C(=O)Nc1cccc(C(F)(F)F)c1,inactive
10,CCCOCC(=Nc1ccc(Cl)cc1C(F)(F)F)n1ccnc1,inactive
11,CCOP(=S)(OCC)Oc1ccc2c(C)c(Cl)c(=O)oc2c1,inactive
12,CC(C)=CC1C(C(=O)OCN2C(=O)C3=C(CCCC3)C2=O)C1(C)C (stereo not given),inactive
13,Nc1nc(N)nc(NC2CC2)n1,inactive
14,O=[N+]([O-])c1cc(C(F)(F)F)c(Cl)c([N+](=O)[O-])c1Nc1ncc(C(F)(F)F)cc1Cl,inactive
15,CCC(=O)Nc1ccc(Cl)c(Cl)c1,inactive
16,CSc1nc(NC(C)C)nc(NC(C)C)n1,inactive
17,C[Si](Cn1cncn1)(c1ccc(F)cc1)c1ccc(F)cc1,inactive
18,Cc1nn(-c2cc(NS(C)(=O)=O)c(Cl)cc2Cl)c(=O)n1C(F)F,inactive
19,CCCCN(CC)c1c([N+](=O)[O-])cc(C(F)(F)F)cc1[N+](=O)[O-],inactive
20,CNC(=O)ON=C(SC)C(=O)N(C)C,inactive
